Results filed as inconclusive are left out. Entries that show only a call come without a potency. A number with no mark means an inactive call. Activity calls are given as the source filed them. The call rests on the fitted dose curve; in most records, active means well fitted inhibition curve with a large enough effect in the repeat runs; inconclusive means weak or mixed curves, or effect the other way; inactive means no such curve, though single readings can be large or run the other way.

The values that follow come from PubChem BioAssay (Tox21).
Potency means the concentration at half of the fitted maximal effect.

This assay deals with Nuclear receptor subfamily 1 group I member 3 (Homo sapiens) (UniProt Q14994). The assay can be described thus: qHTS assay to identify small molecule antagonists of the constitutive androstane receptor (CAR) signaling pathway (AID 1224838).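 Further: HepG2 cells stably expressing hCAR with CYP2B6 luciferase reporter stimulated by CITCO; nearly all actives have a fitted effect of over 40% in size.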 The conditions noted are these: HepG2-CYP2B6-hCAR luciferase, CITCO-stimulated, 24 h; series mostly up to 92.4 µM. The text has this: U.S. Tox21 Program National Center for Advancing Translational Sciences [NCATS] NIH Chemical Genomics Center [NCGC] U.S. Environmental Protection Agency [EPA] National Institutes of Environmental Health Sciences [NIEHS] National Toxicology Program [NTP] U.S. Food and Drug Administration [FDA] Tox21 Assay Overview: The constitutive androstane receptor (CAR) is a nuclear receptor which regulates multiple drug metabolizing enzymes (DMEs) and transporters. Activating CAR will generally increase the transcription and subsequent translation of CYP2B6 and CYP3A4. These two DMEs represent about 50% of the drug metabolizing potential in the body. When CAR is deactivated, the metabolizing potential in the body will decrease, subsequently increasing the toxicity in the body or lowering the therapeutic potential of a pro-drug. Recently, there have also been studies performed indicating CARs role in energy metabolism and cancer therapy. Therefore, inhibiting CARs activity could have a potential effect on diabetes and cancer. Identifying environmental toxins and compounds which modulate CAR, through the use of the Tox21 10K compound collection, will be an important step in determining the toxicity and potential therapeutic effects these factors will have on the human body.
Sequence of Nuclear receptor subfamily 1 group I member 3 (Homo sapiens) (Q14994 whole entry, looked up): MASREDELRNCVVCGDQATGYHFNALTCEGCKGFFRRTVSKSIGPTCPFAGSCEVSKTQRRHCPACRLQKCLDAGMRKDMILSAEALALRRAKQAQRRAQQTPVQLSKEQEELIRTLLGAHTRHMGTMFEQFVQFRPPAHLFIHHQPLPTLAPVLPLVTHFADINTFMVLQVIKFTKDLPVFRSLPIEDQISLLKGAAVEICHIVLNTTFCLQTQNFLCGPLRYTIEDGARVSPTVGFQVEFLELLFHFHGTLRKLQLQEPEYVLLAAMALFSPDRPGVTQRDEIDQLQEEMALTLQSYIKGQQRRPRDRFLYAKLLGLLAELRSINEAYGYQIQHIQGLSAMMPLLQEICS
Tox21 Assay Protocol Summary: A double-stable (hCAR and CYP2B6-2.2kb) transfected cell line, derived from human hepatoma (HepG2) cells, was utilized for the duration of the quantitative high-throughput screens. The HepG2-CYP2B6-hCAR cells suspended in DMEM culture medium supplemented with 10% FBS, 5 ug/mL blasticidin, 0.5 mg/mL geneticin, 100 U/mL penicillin and 100 ug/mL streptomycin were dispensed at 2500 cells/4 uL/well in 1536-well white solid bottom plates using a Multidrop Combi. After the assay plates were incubated at 37 C/5% CO2 for 4 hrs, 23 nL of compounds at 15 concentrations (from 5-48 columns) or positive control (from 1 to 4 columns) were transferred to the assay plates using a Pintool station. One uL of CITCO, was added using a Flying Reagent Dispenser to generate a final concentration of 50 nM CITCO inside each well. After a 24 hr incubation period at 37 C/5% CO2, four uL of ONE-Glo reagent was added into the assay plates using a Flying Reagent Dispenser. After a 30 min incubation period at room temperature, the luminescence intensity in the assay plates was measured using a ViewLux plate reader.
For orientation: Quantitative high-throughput screening tests each substance at several concentrations.
With `c1ccc2cc3c4ccccc4c4ccccc4c3cc2c1`, the Potency is 10.9 µM (active).

On to `O=C(Cl)c1ccc(Cl)cc1Cl`, for which the Potency entry is “inactive”.

As to `CN(C[C@@H](CC[N+]12CCC(C3CCCCC3)(CC1)CC2)c1ccc(Cl)c(Cl)c1)C(=O)c1cc(C(F)(F)F)cc(C(F)(F)F)c1`, the Potency was 54.5 µM (active).

`CCC1(C)C(=O)N(Cl)C(=O)N1Cl` (stereo not given): the Potency entry is “inactive”.

In the case of `Oc1ccc2c(c1)CCC2`, the Potency result was “inactive”.

Regarding `CCOC(=O)[C@H](O)[C@@H](O)C(=O)OCC`, the Potency entry was “inactive”.

Consider `C=Cc1ccncc1`, for which the Potency result was “inactive”.

Take `CSc1ccc(O)cc1C`: the Potency result was “inactive”.

Regarding `COC(=O)c1ccc([N+](=O)[O-])cc1`, the Potency entry is “inactive”.

In the case of `O=C(O)C[C@H](O)C[C@H](O)/C=C/c1c(C2CC2)nc2ccccc2c1-c1ccc(F)cc1`, the activity, negative = inhibition is -27.1% [at 19 µM].

Regarding `CCCCCCCCCCCC(=O)Cl`, the Potency result is “inactive”.

In the case of `CC1CCC(C(C)(C)O)CC1` (stereo not given), the Potency result is “inactive”.

On to `Cc1cccc2c1ccc1ccccc12`, for which the Potency entry is “inactive”.

On to `N#CCCOCCC#N`, for which the Potency entry was “inactive”.

As for `CSc1nnc(C(C)(C)C)c(=O)[nH]1`, the Potency entry was “inactive”.

As for `COc1cc(OC)nc(NC(=O)NS(=O)(=O)Nc2ccccc2C(=O)N(C)C)n1`, the Potency entry is “inactive”.

On to `CCCCCCCCOC(=O)c1cc(O)c(O)c(O)c1`, for which the Potency result was “inactive”.

With `CCCCCCCCCCCCCCCCC(C(=O)O)C(O)(CC(=O)O)C(=O)O` (stereo not given), the Potency result was “inactive”.

As for `ClC(c1ccccc1)(c1ccccc1)c1ccccc1`, the Potency entry is “inactive”.

Turning to `Nc1cc([N+](=O)[O-])ccc1Cl`, the Potency result is “inactive”.

On to `COc1ccc(OC)c(N=Nc2c(O)ccc3ccccc23)c1`, for which the Potency entry is “inactive”.

For the compound `O=C1c2ccccc2C(=O)c2c(Cl)cccc21`, the Potency entry was “inactive”.

Take `CC(Cc1ccc(O)c(O)c1)C(C)Cc1ccc(O)c(O)c1` (stereo not given): the Potency result is “inactive”.

As for `C=CC(C)(C)O`, the Potency entry was “inactive”.

For `O=[N+]([O-])c1ccc(O)c2ncccc12`, the Potency entry was “inactive”.

For the compound `CCOc1nc(F)cc2nc(S(=O)(=O)Nc3c(Cl)cccc3C(=O)OC)nn12`, the Potency result was “inactive”.

On to `CCOC=C(C(=O)OCC)C(=O)OCC`, for which the Potency result is “inactive”.

As to `Cc1cc(Br)ccc1NC(=O)CCl`, the Potency is 68.6 µM (active).

As for `O=C(CCN1CCC(c2ccccc2)C1)c1ccc2c(c1)OCCO2` (stereo not given), the Potency entry is “inactive”.

For the compound `O=C1C=CC(=O)N1c1cccc(N2C(=O)C=CC2=O)c1`, the Potency was 61.1 µM (active).

As for `C=Cc1ccc(O)c(OC)c1`, the Potency result is “inactive”.

On to `CCc1c(C)cc(N)c(CC)c1N`, for which the Potency result was “inactive”.

Regarding `Cc1cc(F)ccc1-c1cc(N2CC[C@@H](O)[C@H]2CO)ncc1N(C)C(=O)C(C)(C)c1cc(C(F)(F)F)cc(C(F)(F)F)c1`, the Potency result was “inactive”.

Take `O=C1OCc2ccccc21`: the Potency result is “inactive”.

In the case of `Nc1cc([N+](=O)[O-])cc(Cl)c1O`, the Potency result was “inactive”.

Take `CCN(CCC#N)c1ccc(N=Nc2ccc([N+](=O)[O-])cc2)cc1`: the Potency result is “inactive”.

With `Cc1ccc(N=Nc2c(O)ccc3ccccc23)c(C)c1`, the Potency entry was “inactive”.

As for `CCCCCCCCCCCCS(=O)(=O)Cl`, the activity, negative = inhibition is -3.15% [at 19 µM].

As to `O=C(N[C@H](CO)[C@H](O)c1ccc([N+](=O)[O-])cc1)C(Cl)Cl`, the Potency result was “inactive”.

Consider `COc1cc(C(C)C)ccc1C`, for which the activity, negative = inhibition was -11.9% [at 19 µM].
